High-throughput results as filed in PubChem BioAssay.
Many of the other results were omitted from the sample, so hits are more common in it than they were.
D1 mod: D1 dopamine receptor (human) allosteric modulation | B-score at 10 µM | actives 5.9% (n = 58,000) | HEK293 D1, CRE-luciferase, dopamine EC30 potentiation; actives deviate in either direction | AID 641;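 active means luminescence count or its row- and column-corrected plate score outside the 99.7% band of the plate's sample wells, on either side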
Target sequence (P21728 whole entry, looked up): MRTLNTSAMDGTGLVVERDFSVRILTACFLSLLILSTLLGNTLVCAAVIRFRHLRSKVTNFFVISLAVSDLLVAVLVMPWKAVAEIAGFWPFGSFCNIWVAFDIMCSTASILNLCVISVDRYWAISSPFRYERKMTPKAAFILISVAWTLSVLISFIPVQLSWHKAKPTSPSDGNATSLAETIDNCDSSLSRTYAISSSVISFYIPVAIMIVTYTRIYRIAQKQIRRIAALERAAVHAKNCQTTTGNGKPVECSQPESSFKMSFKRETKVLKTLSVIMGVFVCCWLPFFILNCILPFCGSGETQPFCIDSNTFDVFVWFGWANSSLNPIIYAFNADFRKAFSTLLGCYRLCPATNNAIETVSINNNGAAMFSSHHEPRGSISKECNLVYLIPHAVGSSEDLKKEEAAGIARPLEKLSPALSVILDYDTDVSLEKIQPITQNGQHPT
DAT uptake mod: changed human dopamine transporter uptake under cocaine IC80 | LLC-PK1 hDAT cells, [14C]-dopamine uptake with cocaine IC80; actives deviate in either direction | B-score at 10 µM | actives 1.3% (n = 110,000) | AID 449768;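 active means Z score or B-score, a plate-position-corrected score, falls beyond the plate's 99.7% confidence bounds, in either direction; inactive means both scores lie inside the 99.7% bounds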;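 further: scored against the spread of the other compound wells on the same plate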
EphB4 antag: blocks human EphB4 binding to ephrin-B2 | actives 0.15% (n = 97,000) | EphB4 LBD / TNYL-RAW-Alexa532 peptide, fluorescence polarization | inhibition, % at 7 µM | P54760;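 active means inhibition above the screen-wide mean inhibition plus 3 SD, cut at about 15% in these data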;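 further: 0% = DMSO wells and 100% = excess unlabeled TNYL-RAW peptide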
D1 PAM confirm: D1 receptor (human) allosteric modulation, confirmed. shares compounds with D1 mod. HEK293 D1 CRE-luciferase, dopamine EC30 potentiation; active compounds read high. luminescence at 10 µM. actives 88% (n = 2,200);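 active means luminescence in either of two replicates above the same-plate mean plus 3 SD of the low-dose dopamine control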
D1 ag no DA: D1 (human) signaling in absence of dopamine | shares compounds with D1 mod | luminescence at 10 µM | HEK293 D1 CRE-luciferase, luminescence, no dopamine; active compounds read high | AID 646 | actives 0.8% (n = 1,900); in the data active means luminescence above about 3900
Isoprot counter: alters isoproterenol CRE-luciferase response in HEK293 cells; HEK293 D1 CRE-luciferase, isoproterenol EC30 counter-screen; shares compounds with D1 mod; AID 647; actives 63% (n = 2,200); calls only at 10 µM;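 active means luminescence in either replicate above plate mean of wells with a partly effective reference agonist dose plus 3 SD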;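 further: isoproterenol raises cAMP through native beta-adrenoceptor Gs so signal bypasses D1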
The depositor's hits bear a star; i = inactive; . = not tested or not shown; + = active, no number.

SMILES	D1 mod	DAT uptake mod	EphB4 antag	D1 PAM confirm	D1 ag no DA	Isoprot counter
COc1ccc(OC)c(C2C(C(C)=O)=C(O)C(=O)N2CCC(=O)O)c1 (stereo unspecified)	2.7*	0.09	8	4144	1648	i
COc1cc(O)c(C(CC(=O)N2CCOCC2)c2cc(OC)c(OC)c(OC)c2)c(OC)c1 (stereo unspecified)	.	0.78	.	.	.	.
CC(C)(C)C1CCc2onc(C(=O)N3CCOCC3)c2C1 (stereo unspecified)	6*	0.37	.	10148*	1516	+
COc1ccc(OC)c(NC(=O)CSc2nc3ccccc3c(=O)n2CCNC(C)=O)c1	9.7*	-0.81	3	9716*	1560	i
Cc1ccc(C(Sc2ccccc2)C(Cn2cncn2)C(=O)c2ccccc2)cc1 (stereo unspecified)	.	0.087	1	.	.	.
Cc1ccc(C(=O)N2CCN(C3c4cccc5cccc(c45)C3NS(=O)(=O)c3ccccc3)CC2)cc1 (stereo unspecified)	.	1.2	2	.	.	.
CCCCC(C)n1[nH]c(=O)cc1N (stereo unspecified)	.	-0.93	5	.	.	.
COc1ccc(CNc2nc3ccccc3n2Cc2ccccc2)cc1OC	.	2.1	0	.	.	.
Cc1cc(C)c2cc(CN(CCO)C(=O)Nc3ccc(Cl)cc3)c(=O)[nH]c2c1	1.5	1.4	.	.	.	.
COc1cccc(N2[C@@H](CC(=O)O)c3ccc(/C=C/C(=O)O)cc3S2(=O)=O)c1	.	-0.38	.	.	.	.
Cc1cccc(-c2nnc3sc(-c4ccccc4)nn23)c1	7.6*	0.37	-7	15580*	1692	+
NC(=O)COc1c(-c2ccccc2)oc2ccccc2c1=O	2.6*	-0.68	0	15448*	1588	+
COc1cc(C2c3sc(=O)[nH]c3SC3C4CCC(C4)C23)ccc1O (stereo unspecified)	8.5*	-0.098	7	18840*	1528	+
C=CCn1c(SCC(=O)NC2CCS(=O)(=O)C2)nc2scc(C3CC3)c2c1=O (stereo unspecified)	2.1	-0.041	3	.	.	.
Cc1nc(N)nc(-c2ccccc2O)n1	.	-0.44	-4	.	.	.
COc1cccc(-n2nnc3c(=O)n(CC(=O)NC4CCCC4)cnc32)c1	4.4*	-0.52	12	8080	1872	i
COc1cccc(Nc2ncnc3nc[nH]c23)c1	.	0.013	0	.	.	.
COC(=O)C(C(=O)OC)C(C)C(C(=O)OC)C(=O)OC	.	-0.015	-4	.	.	.
Cc1nc(SCC#N)c2c3c(sc2n1)CCC3	.	-0.086	3	.	.	.
CCOc1ccc(C(C)=O)cc1COC(=O)C1=COCCO1	4.7*	1.3	-2	12532*	1772	+
Cc1cc(=O)oc2cc(OCC(=O)NCCc3nc4ccccc4[nH]3)ccc12	3.2*	-1.7	8	6860*	1464	i
Cc1ccc(NN2C(=O)C=C(c3ccc(Cl)cc3)C2=O)cc1	.	-0.6	0	.	.	.
C=CCn1c(SCc2c(C)noc2C)nc2sc3c(c2c1=O)CCCC3	.	0.15	-11	.	.	.
CCC(=O)n1nc(-c2cccnc2)nc1NCc1ccc(OC)cc1	11*	0.026	-7	7416*	1672	i
NS(=O)(=O)c1ccc(CCNC(=O)C2CCCCN2S(=O)(=O)c2ccccc2)cc1 (stereo unspecified)	3.5*	-0.12	0	5988	1656	i
SMILES	D1 mod	DAT uptake mod	EphB4 antag	D1 PAM confirm	D1 ag no DA	Isoprot counter
N#Cc1cnn(Cc2ccccc2)c1/N=C/N1CCOCC1	5.5*	-0.82	-5	8140*	1300	i
CCC(=O)Nc1cc2c(cc1C(=O)c1ccccc1)OCCO2	13*	0.073	0	15532*	.	+
COc1cccc(/C=N/n2c(C)nc3ccccc3c2=O)c1O	0.73	0.35	1	.	.	.
CC(NC(=O)Cn1nc(C(=O)O)c2ccccc2c1=O)c1ccccc1 (stereo unspecified)	0.19	0.53	8	.	.	.
COc1ccc(CNc2n[nH]c(NCc3ccc(OC)c(OC)c3)n2)cc1OC	1.9	0.34	-4	.	.	.
Cc1cc2n(n1)C(c1ccccc1Cl)Nc1ccccc1-2 (stereo unspecified)	14*	-0.062	-7	16788*	1488	+
c1ccc(-c2n[nH]nc2-c2ccccc2)cc1	17*	0.94	4	18456*	.	+
O=C(NNc1ccc(C2CCCCC2)cc1)C(O)(c1ccccc1)c1cccs1 (stereo unspecified)	.	0.94	-1	.	.	.
Cc1ccsc1C(=O)Nc1ccccc1N1CCOCC1	.	-0.53	-1	.	.	.
N#CCSc1ncnc2sc3c(c12)CCC3	4.9*	-0.8	-3	12888*	1696	i
CC(=O)CC(c1ccc([N+](=O)[O-])cc1)c1c(O)c2ccccc2oc1=O (stereo unspecified)	.	0.53	5	.	.	.
CCCCNC(=O)n1c(SC)nc2ccccc21	.	-0.66	-3	.	.	.
COc1ccc2nc(NC(=O)Cc3cccs3)sc2c1	.	-0.0092	1	.	.	.
Cc1ccc(C(=O)OCC(=O)Nc2ccccc2)cc1NC(=O)c1ccco1	4.4*	0.36	4	6808	1724	i
Cn1c(CNc2nc3ccccc3n2C)nc2ccccc21	-0.3	0.73	.	.	.	.
COc1cc(O)cc2c1[C@@H]1Oc3c(ccc(O)c3CC=C(C)C)[C@@H]1CO2	.	0.19	.	.	.	.
c1ccc(-c2nc(NCc3ccco3)c3oc4ccccc4c3n2)cc1	.	-0.004	-1	.	.	.
COc1ccc(C2CC(c3ccc(Cl)cc3Cl)Nc3nc(N)nn32)cc1 (stereo unspecified)	3.1*	1.2	3	6116*	1680	i
Cc1ccc(-c2nc(C#N)c(NCc3cccc4c3OCO4)o2)cc1	1.6	0.055	0	.	.	.
Cc1ccc(N2C(=O)N(CC(=O)N3CCCc4ccccc43)C(=O)C2C)cc1 (stereo unspecified)	.	-0.86	3	.	.	.
COCCOC(=O)c1[nH]c2c(c1C)C(=O)CC(c1cc(OC)ccc1OC)C2 (stereo unspecified)	0.13	-0.045	.	.	.	.
C=CCN1C(=O)/C(=C2/C(=O)N(CC(=O)O)c3ccccc32)S/C1=N/c1nccs1	.	.	4	.	.	.
CN(C)c1ccc(NC(=O)CN2CCN(S(=O)(=O)c3cc(Cl)ccc3Cl)CC2)cc1	-0.69	0.085	2	.	.	.
CCc1ccc(NC(=O)C(=O)NCCN2CCN(C(=O)c3ccco3)CC2)cc1	.	-0.24	6	.	.	.
CCC1=C(OC(=O)N(CC)CC)N2C(=O)OC(=NCC3CC3)[C@]2(Cc2ccccc2)[C@H]2C1=CC[C@H]1C(=O)N(c3ccccc3)C(=O)[C@H]12	.	-0.33	.	.	.	.
CCc1ccc(-c2cc(C(F)(F)F)n3nc(C(=O)Nc4c(C)nn(Cc5ccc(F)cc5)c4C)cc3n2)s1	.	0.23	-3	.	.	.
COc1ccccc1-n1c(=O)[nH]c2c(C(N)=O)nc(C3CCCCC3)nc21	0.95	0.033	1	.	.	.
